PubChem BioAssay AID1159580 (chemical genetic matrix, 2015)
Screen size: about 5,500 compounds; about 2,000 (36%) were called active. Another 18% or so got no clear call; they are omitted. Rule as the data show it: active = normalized growth mostly below about 0.91 (no sharp cut-off); inconclusive = no clear call, values can overlap the other calls; inactive = mostly above about 0.92. This is one part of the list.

Test: chemical genetic growth profiling, strain panel (AID 1159580);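 also: tested at 20 µM; growth read once vehicle control cultures reached saturation at 30 °C; 1 = growth at the plate median or of vehicle wells; lower values mean less growth of the strain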
Conditions: S. cerevisiae deletion strains, growth OD

Measured: normalized growth

NC(Cc1ccc(N(CCCl)CCCl)cc1)C(=O)O (stereo not given)
inactive: locus YAL013W, strain DEP1, active compounds read low 0.981 | locus YAL040C, strain CLN3, active compounds read low 0.995 | locus YCL061C, strain MRC1 (second series), active compounds read low 0.996 | locus YDR150W, strain NUM1, active compounds read low 1.01 | locus YDR363W, strain ESC2, active compounds read low 0.986 | locus YER002W, strain NOP16, active compounds read low 0.974 | locus YGR078C, strain PAC10, active compounds read low 0.976 | locus YJR075W, strain HOC1, active compounds read low 1 | locus YMR263W, strain SAP30, active compounds read low 0.997 | locus YMR307W, strain GAS1, active compounds read low 1 | locus YNL153C, strain GIM3, active compounds read low 1.04 | locus YNL175C, strain NOP13, active compounds read low 0.977 | locus YNL197C, strain WHI3, active compounds read low 0.983 | locus YNL224C, strain SQS1, active compounds read low 1.01 | locus YOR083W, strain WHI5 (second series), active compounds read low 0.993

OCCc1ccccc1
inactive: locus YAL021C, strain ccr4, active compounds read low 0.971 | locus YAL026C, strain drs2, active compounds read low 0.98 | locus YAL030W, strain snc1, active compounds read low 0.968 | locus YBL061C, strain skt5, active compounds read low 0.985 | locus YBR009C, strain hhf1, active compounds read low 0.976 | locus YBR023C, strain chs3, active compounds read low 0.992 | locus YBR171W, strain sec66, active compounds read low 0.968 | locus YBR231C, strain swc5, active compounds read low 0.989 | locus YBR279W, strain paf1, active compounds read low 0.989 | locus YCL011C, strain gbp2, active compounds read low 0.989 | locus YCL016C, strain dcc1, active compounds read low 0.994 | locus YCL061C, strain MRC1, active compounds read low 0.994 | locus YCL069W, strain vba3, active compounds read low 0.99 | locus YCR088W, strain abp1, active compounds read low 0.983 | locus YDL005C, strain med2, active compounds read low 0.989 | locus YDL040C, strain nat1, active compounds read low 0.999 | locus YDR001C, strain nth1, active compounds read low 0.974 | locus YDR069C, strain doa4, active compounds read low 0.981 | locus YDR137W, strain rgp1, active compounds read low 0.948 | locus YDR159W, strain sac3, active compounds read low 0.98 | locus YDR195W, strain ref2 0.947 | locus YDR297W, strain sur2, active compounds read low 0.984 | locus YDR334W, strain swr1, active compounds read low 0.94 | locus YDR335W, strain msn5, active compounds read low 0.982 | locus YDR392W, strain spt3, active compounds read low 0.999 | locus YEL003W, strain gim4, active compounds read low 0.981 | locus YEL037C, strain rad23, active compounds read low 0.986 | locus YEL061C, strain CIN8 (second series), active compounds read low 0.977 | locus YER015W, strain faa2, active compounds read low 0.987 | locus YER016W, strain bim1, active compounds read low 0.99 | locus YER111C, strain swi4, active compounds read low 0.982 | locus YER155C, strain BEM2 (second series), active compounds read low 0.975 | locus YFR010W, strain ubp6, active compounds read low 0.973 | locus YGL167C, strain pmr1, active compounds read low 0.99 | locus YGL173C, strain kem1, active compounds read low 0.957 | locus YGL227W, strain vid30, active compounds read low 0.971 | locus YGL240W, strain doc1, active compounds read low 0.977 | locus YGL253W, strain hxk2, active compounds read low 0.986 | locus YHR013C, strain ard1, active compounds read low 0.99 | locus YHR027C, strain rpn1, active compounds read low 0.961 | locus YHR030C, strain SLT2, active compounds read low 0.97 | locus YHR079C, strain IRE1, active compounds read low 0.951 | locus YHR142W, strain chs7, active compounds read low 0.972 | locus YJL092W, strain hpr5, active compounds read low 0.988 | locus YJL095W, strain BCK1 (second series), active compounds read low 0.986 | locus YJL095W, strain BCK1, active compounds read low 1.02 | locus YJL115W, strain asf1, active compounds read low 0.976 | locus YJL129C, strain trk1, active compounds read low 1.03 | locus YJL154C, strain vps35, active compounds read low 0.969 | locus YJL164C, strain tpk1, active compounds read low 1 | locus YJL166W, strain qcr8, active compounds read low 0.989 | locus YJL187C, strain SWE1, active compounds read low 0.987 | locus YJR066W, strain TOR1, active compounds read low 0.952 | locus YKL160W, strain elf1, active compounds read low 0.996 | locus YKR026C, strain gcn3, active compounds read low 0.983 | locus YKR091W, strain srl3, active compounds read low 0.994 | locus YLL001W, strain dnm1, active compounds read low 0.999 | locus YLL026W, active compounds read low 0.97 | locus YLL041C, strain sdh2, active compounds read low 0.984 | locus YLR027C, strain aat2, active compounds read low 0.965 | locus YLR113W, strain HOG1, active compounds read low 1.01 | locus YLR221C, strain rsa3, active compounds read low 0.982 | locus YLR258W, strain gsy2, active compounds read low 0.992 | locus YLR262C, strain YPT6 (second series), active compounds read low 0.961 | locus YLR320W, strain mms22, active compounds read low 0.987 | locus YLR342W, strain FKS1, active compounds read low 0.988 | locus YLR357W, strain rsc2, active compounds read low 1 | locus YLR370C, strain arc18, active compounds read low 0.988 | locus YLR384C, strain iki3, active compounds read low 0.979 | locus YML120C, strain ndi1, active compounds read low 0.995 | locus YMR058W, strain fet3, active compounds read low 0.98 | locus YMR125W, strain sto1, active compounds read low 0.982 | locus YMR129W, active compounds read low 0.99 | locus YMR205C, strain PFK2, active compounds read low 0.963 | locus YMR231W, strain pep5, active compounds read low 0.99 | locus YNL071W, strain lat1, active compounds read low 0.986 | locus YNL183C, strain NPR1, active compounds read low 0.958 | locus YNL209W, strain ssb2, active compounds read low 0.988 | locus YNL248C, strain rpa49, active compounds read low 0.994 | locus YNL322C, strain KRE1 (second series), active compounds read low 0.988 | locus YNR049C, strain mso1, active compounds read low 0.975 | locus YOR001W, strain rrp6, active compounds read low 0.993 | locus YOR070C, strain gyp1, active compounds read low 0.986 | locus YOR080W, strain dia2, active compounds read low 0.996 | locus YOR083W, strain WHI5, active compounds read low 0.995 | locus YOR106W, strain vam3, active compounds read low 0.976 | locus YOR231W, strain MKK1, active compounds read low 0.973 | locus YOR265W, strain rbl2, active compounds read low 1 | locus YOR270C, strain vph1, active compounds read low 0.949 | locus YOR290C, strain snf2, active compounds read low 0.986 | locus YPL051W, strain arl3, active compounds read low 0.995 | locus YPL078C, strain atp4, active compounds read low 0.976 | locus YPL106C, strain sse1, active compounds read low 0.916 | locus YPL240C, strain hsp82, active compounds read low 0.997 | locus YPL256C, strain CLN2, active compounds read low 0.981
